# Data from the OligoGym collection.
# Target: PXDN
# Assay: pooled miR-30 sensor sort-seq; sequence = guide strand
# Conditions: shRNA
# Further: reference of the scale not given here.
row,Sequence,sensor-assay potency score (higher = more potent)
1,TTGTAGTGGTAACTTGTTCCGT,-0.383
2,TATAGCTCTGTCAACAGTCGCA,-0.0838
3,TTCAGCTTGAGCAGCTCCGTGG,-0.881
4,TTCTATCTGATTAAAGTGCAGG,-0.41
5,TTGAGTTTATAGCTCTGTCAAC,-1.24
6,TTTTCCACTTTCTGTCACCTGA,0.0535
7,TTCCAGAACAAACTCTCTGAAG,-1.36
8,TTCACAGTTCAGCTCTTCCGGG,-0.633
9,TGTAGTGGTAACTTGTTCCGTT,0.669
10,TATCTGATTAAAGTGCAGGTAT,-0.445
11,TTGAGGTCGACCATCAAGCCAT,-0.562

# Target: PXN
# Assay: as above
# Conditions: shRNA
row,Sequence,sensor-assay potency score (higher = more potent)
1,AACATGTCGAAGTAGTCCTTGC,-0.89
2,TACAGCGTTCAGTTCCAGCAGC,-0.582
3,TAGTTCTCCAGGATGGCCCGGG,-0.505
4,TTCTCGTGGAACCCTTCGGGAC,-1.59
5,TAGGCTTCTCTTTCGTCAGGGG,0.384
6,TAGAAATCTATCAAAGTCGGTA,0.0963
7,TTGAGTTGGCCTCATCTGCAGG,-0.889
8,TTGCAGTAGTAGCAGCGCGGGG,-1.51
9,TCGTGCTCGAAGAAGCTGCCGT,-0.594
10,TTGTTGAGCTGCTTGAGGCAGA,-0.264
11,TTTCACAGTAGGGCTGTCCATC,-0.695
12,TTCAGTTCCAGCAGCAGGCGGT,-0.708
